In the supplement of paper PMC13380429:

How the values were obtained:
[1] = tested on: Vero E6 infected with SARS-CoV-2; assay: morphology score (similarity to uninfected cells); higher = more like uninfected cells; conditions: 24 h
[2] = tested on: Vero E6 infected with SARS-CoV-2; assay: SARS-CoV-2 infection rate relative to infected DMSO; higher = more infection, active = 60 or less; conditions: 24 h

| Compound | morphology score [1] | SARS-CoV-2 infection rate [2] |
| --- | --- | --- |
| O=C(c1ccc(Cl)cc1)N(Cc1ccccc1)C1CCCCC1 (10 µM) | -0.00245 | 103% (inactive) |
| CCS(=O)(=O)c1cccc(-c2cc(C(=O)NC3CCN(C)CC3)c(C)c3[nH]c4ncc(C)cc4c23)c1 (0.833333 µM) | 0.14 | 105% (inactive) |
| O=C(O)c1ccc2c(c1)nc(Nc1cccc(Cl)c1)c1ccncc12 (10 µM) | 0.237 | 103% (inactive) |
| CCOc1ccc2nc(SCCN3CCOCC3)[nH]c2c1 [afobazole] (10 µM) | -0.0209 | 111% (inactive) |
| Oc1c(Cl)cc(Cl)cc1Sc1cc(Cl)cc(Cl)c1O [bithionol] (10 µM) | -0.096 | 106% (inactive) |
| CC(C)Nc1cc(-c2c[nH]c(C(=O)N[C@H](CO)c3cccc(Cl)c3)c2)c(Cl)cn1 (0.833333 µM) | -0.017 | 109% (inactive) |
| CCN(CC)CCOc1ccc(C(O)(Cc2ccc(Cl)cc2)c2ccc(C)cc2)cc1 (configuration not stated) [Triparanol] (0.833333 µM) | 0.0848 | 77.5% (inactive) |
| Cc1ccc(S(=O)(=O)Cc2nc(-c3ccc(C(=O)NCc4cccnc4)cc3)oc2C)cc1 (0.833333 µM) | -0.146 | 93% (inactive) |
| CNCC[C@@H](Oc1ccccc1C)c1ccccc1 [atomoxetine] (10 µM) | 0.0668 | 102% (inactive) |
| CC(=O)Nc1ccc(C(=O)NC(C)(C)C)cc1 (10 µM) | 0.0601 | 106% (inactive) |
| CN1CCC(=C2c3ccccc3CC(=O)c3sccc32)CC1 [ketotifen] (10 µM) | 0.144 | 101% (inactive) |
